Test results from the supplement of paper PMC11732987, “Enantioselective OTUD7B fragment discovery through chemoproteomics screening and high-throughput optimisation” (Communications Chemistry, 2025).

Legend:
Assay in all cases: log2 ratio of Biotin-Ahx-Ub-VS probe labelling (compound/DMSO); higher = less target engagement, active = hit call of the paper (q ≤ 0.05, log2 ratio ≤ -1)
Settings in all cases: treatment time: 3 h
[1] = compound: ClCC(=O)NC1CCCc2ccccc12
Summary of the method: (§1)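 DUBs in HEK293T lysate were labelled with Biotin-Ahx-Ub-VS (0.5 µM final, 1 h) after a 3 h treatment with compound at 50 or 200 µM or with DMSO, done in triplicate on 495 µg of lysate per sample. NeutrAvidin-enriched proteins were digested with LysC and trypsin and run by diaPASEF LC-MS/MS. Median-normalised label-free quantities gave average base-two log ratios of compound to DMSO by unpaired t-test, restricted to proteins with at least 2 unique peptides.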

[2] = compound: ClCC(=O)NC1CCOc2ccc(Cl)cc12
Summary of the method: as §1

[3] = compound: ClCC(=O)NC1CCSc2ccccc12
Summary of the method: as §1

[4] = compound: ClCC(=O)N[C@H]1CCCc2ccccc12
Summary of the method: as §1

[5] = compound: Fc1ccc(N2CCN(c3nc4c(CN(C(CCl)=O)CC4)cn3)CC2)cc1.Cl.Cl
Summary of the method: as §1

Measured: log2 ratio of Biotin-Ahx-Ub-VS probe labelling

USP42 (UniProt Q9H9J4)
inactive: [1]; compound concentration: 50uM 0.113 | [1]; compound concentration: 200uM 0.286 | [2]; compound concentration: 50uM -0.00469 | [2]; compound concentration: 200uM 0.132 | [3]; compound concentration: 50uM 0.137 | [3]; compound concentration: 200uM 0.26 | [4]; compound concentration: 50uM -0.0967 | [4]; compound concentration: 200uM 0.0714 | [5]; compound concentration: 50uM -0.0766 | [5]; compound concentration: 200uM 0.241

USP5 (UniProt P45974)
inactive: [1]; compound concentration: 50uM 0.0451 | [1]; compound concentration: 200uM 0.134 | [2]; compound concentration: 50uM 0.0362 | [2]; compound concentration: 200uM -0.0604 | [3]; compound concentration: 50uM 0.236 | [3]; compound concentration: 200uM -0.0467 | [4]; compound concentration: 50uM 0.0744 | [4]; compound concentration: 200uM -0.095 | [5]; compound concentration: 50uM 0.22 | [5]; compound concentration: 200uM -0.287

FAM105A (UniProt Q9NUU6)
Chain of UniProt Q9NUU6 (Q9NUU6 whole entry): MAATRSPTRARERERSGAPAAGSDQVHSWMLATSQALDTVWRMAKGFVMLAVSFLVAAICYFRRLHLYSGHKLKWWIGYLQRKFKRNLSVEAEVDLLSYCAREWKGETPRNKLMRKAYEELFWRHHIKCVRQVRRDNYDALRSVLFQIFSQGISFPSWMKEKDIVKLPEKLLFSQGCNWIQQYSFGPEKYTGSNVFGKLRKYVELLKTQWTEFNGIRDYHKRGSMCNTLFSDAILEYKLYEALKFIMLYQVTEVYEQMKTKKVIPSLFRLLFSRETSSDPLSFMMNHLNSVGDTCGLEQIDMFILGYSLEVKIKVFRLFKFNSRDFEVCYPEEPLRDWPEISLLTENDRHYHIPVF
inactive: [1]; compound concentration: 50uM -0.0884 | [1]; compound concentration: 200uM -0.0754 | [2]; compound concentration: 50uM -0.148 | [2]; compound concentration: 200uM -0.0677 | [3]; compound concentration: 50uM 0.0795 | [3]; compound concentration: 200uM -0.0897 | [4]; compound concentration: 50uM 0.0155 | [4]; compound concentration: 200uM -0.0104 | [5]; compound concentration: 50uM 0.239 | [5]; compound concentration: 200uM -0.443

USP34 (UniProt Q70CQ2)
inactive: [1]; compound concentration: 50uM -0.752 | [1]; compound concentration: 200uM -0.268 | [2]; compound concentration: 50uM 0.178 | [2]; compound concentration: 200uM 0.0865 | [3]; compound concentration: 50uM -0.0836 | [3]; compound concentration: 200uM -0.557 | [4]; compound concentration: 50uM -0.0266 | [4]; compound concentration: 200uM 0.046 | [5]; compound concentration: 50uM -0.25 | [5]; compound concentration: 200uM -0.554

COPS5 (UniProt Q92905)
Chain of UniProt Q92905 (Q92905 whole entry, looked up): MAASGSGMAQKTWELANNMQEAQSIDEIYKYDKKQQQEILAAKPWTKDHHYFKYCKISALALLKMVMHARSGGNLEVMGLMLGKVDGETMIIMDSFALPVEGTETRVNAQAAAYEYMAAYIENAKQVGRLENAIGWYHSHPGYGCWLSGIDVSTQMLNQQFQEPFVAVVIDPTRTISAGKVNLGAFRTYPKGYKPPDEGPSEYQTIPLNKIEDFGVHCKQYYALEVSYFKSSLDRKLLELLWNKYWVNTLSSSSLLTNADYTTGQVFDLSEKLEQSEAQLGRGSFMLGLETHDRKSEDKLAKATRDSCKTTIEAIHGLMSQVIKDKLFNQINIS
inactive: [1]; compound concentration: 50uM -0.103 | [1]; compound concentration: 200uM 0.0648 | [2]; compound concentration: 50uM -0.403 | [2]; compound concentration: 200uM -0.0328 | [3]; compound concentration: 50uM -0.0481 | [3]; compound concentration: 200uM 0.169 | [4]; compound concentration: 50uM -0.289 | [4]; compound concentration: 200uM -0.229 | [5]; compound concentration: 50uM -0.304 | [5]; compound concentration: 200uM 0.0806

USP28 (UniProt Q96RU2)
Chain of UniProt Q96RU2 (Q96RU2 whole entry): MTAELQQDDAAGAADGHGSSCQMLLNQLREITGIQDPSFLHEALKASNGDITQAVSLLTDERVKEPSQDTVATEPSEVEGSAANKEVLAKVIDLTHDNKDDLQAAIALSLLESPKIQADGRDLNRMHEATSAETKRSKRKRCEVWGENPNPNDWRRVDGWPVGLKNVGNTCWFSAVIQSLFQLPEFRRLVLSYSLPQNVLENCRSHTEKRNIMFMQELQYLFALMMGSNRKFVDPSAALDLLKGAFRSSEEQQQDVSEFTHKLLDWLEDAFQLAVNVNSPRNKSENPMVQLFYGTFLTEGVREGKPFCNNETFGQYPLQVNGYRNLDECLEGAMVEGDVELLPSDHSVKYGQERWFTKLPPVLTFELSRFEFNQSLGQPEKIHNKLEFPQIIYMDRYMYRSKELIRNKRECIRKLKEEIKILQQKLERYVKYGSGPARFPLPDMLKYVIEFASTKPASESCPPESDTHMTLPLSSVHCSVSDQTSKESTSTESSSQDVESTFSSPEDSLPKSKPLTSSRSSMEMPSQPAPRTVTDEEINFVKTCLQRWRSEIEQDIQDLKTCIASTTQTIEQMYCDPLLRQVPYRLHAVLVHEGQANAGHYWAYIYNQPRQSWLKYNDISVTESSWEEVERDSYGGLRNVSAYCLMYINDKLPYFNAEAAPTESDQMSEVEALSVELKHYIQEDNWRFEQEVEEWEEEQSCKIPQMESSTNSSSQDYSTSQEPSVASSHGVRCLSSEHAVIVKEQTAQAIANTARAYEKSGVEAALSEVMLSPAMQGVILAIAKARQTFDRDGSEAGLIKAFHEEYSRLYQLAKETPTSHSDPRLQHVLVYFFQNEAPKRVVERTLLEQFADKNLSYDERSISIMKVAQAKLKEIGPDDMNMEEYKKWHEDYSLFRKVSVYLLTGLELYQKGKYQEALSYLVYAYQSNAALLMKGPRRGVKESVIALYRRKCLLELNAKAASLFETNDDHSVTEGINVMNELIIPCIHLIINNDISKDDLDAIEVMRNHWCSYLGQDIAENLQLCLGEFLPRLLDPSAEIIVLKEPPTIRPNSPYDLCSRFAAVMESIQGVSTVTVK
inactive: [1]; compound concentration: 50uM -0.263 | [1]; compound concentration: 200uM -0.626 | [2]; compound concentration: 50uM -0.164 | [2]; compound concentration: 200uM -0.586 | [3]; compound concentration: 50uM -0.108 | [3]; compound concentration: 200uM -0.622 | [4]; compound concentration: 50uM -0.259 | [4]; compound concentration: 200uM -0.947 | [5]; compound concentration: 50uM -0.134
active: [5]; compound concentration: 200uM -1.12

UCHL3 (UniProt P15374)
Chain of UniProt P15374 (P15374 whole entry): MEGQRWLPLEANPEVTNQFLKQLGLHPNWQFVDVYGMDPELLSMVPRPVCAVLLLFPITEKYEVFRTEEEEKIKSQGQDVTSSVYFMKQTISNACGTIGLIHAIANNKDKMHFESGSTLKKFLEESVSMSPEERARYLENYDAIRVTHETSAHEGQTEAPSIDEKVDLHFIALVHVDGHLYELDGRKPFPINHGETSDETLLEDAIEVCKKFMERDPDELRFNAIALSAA
inactive: [1]; compound concentration: 50uM -0.203 | [1]; compound concentration: 200uM 0.0177 | [2]; compound concentration: 50uM -0.519 | [2]; compound concentration: 200uM -0.27 | [3]; compound concentration: 50uM -0.0871 | [3]; compound concentration: 200uM -0.294 | [4]; compound concentration: 50uM -0.224 | [4]; compound concentration: 200uM -0.372
active: [5]; compound concentration: 50uM -1.23 | [5]; compound concentration: 200uM -4.19

VCPIP1 (UniProt Q96JH7)
Chain of UniProt Q96JH7 (Q96JH7 whole entry): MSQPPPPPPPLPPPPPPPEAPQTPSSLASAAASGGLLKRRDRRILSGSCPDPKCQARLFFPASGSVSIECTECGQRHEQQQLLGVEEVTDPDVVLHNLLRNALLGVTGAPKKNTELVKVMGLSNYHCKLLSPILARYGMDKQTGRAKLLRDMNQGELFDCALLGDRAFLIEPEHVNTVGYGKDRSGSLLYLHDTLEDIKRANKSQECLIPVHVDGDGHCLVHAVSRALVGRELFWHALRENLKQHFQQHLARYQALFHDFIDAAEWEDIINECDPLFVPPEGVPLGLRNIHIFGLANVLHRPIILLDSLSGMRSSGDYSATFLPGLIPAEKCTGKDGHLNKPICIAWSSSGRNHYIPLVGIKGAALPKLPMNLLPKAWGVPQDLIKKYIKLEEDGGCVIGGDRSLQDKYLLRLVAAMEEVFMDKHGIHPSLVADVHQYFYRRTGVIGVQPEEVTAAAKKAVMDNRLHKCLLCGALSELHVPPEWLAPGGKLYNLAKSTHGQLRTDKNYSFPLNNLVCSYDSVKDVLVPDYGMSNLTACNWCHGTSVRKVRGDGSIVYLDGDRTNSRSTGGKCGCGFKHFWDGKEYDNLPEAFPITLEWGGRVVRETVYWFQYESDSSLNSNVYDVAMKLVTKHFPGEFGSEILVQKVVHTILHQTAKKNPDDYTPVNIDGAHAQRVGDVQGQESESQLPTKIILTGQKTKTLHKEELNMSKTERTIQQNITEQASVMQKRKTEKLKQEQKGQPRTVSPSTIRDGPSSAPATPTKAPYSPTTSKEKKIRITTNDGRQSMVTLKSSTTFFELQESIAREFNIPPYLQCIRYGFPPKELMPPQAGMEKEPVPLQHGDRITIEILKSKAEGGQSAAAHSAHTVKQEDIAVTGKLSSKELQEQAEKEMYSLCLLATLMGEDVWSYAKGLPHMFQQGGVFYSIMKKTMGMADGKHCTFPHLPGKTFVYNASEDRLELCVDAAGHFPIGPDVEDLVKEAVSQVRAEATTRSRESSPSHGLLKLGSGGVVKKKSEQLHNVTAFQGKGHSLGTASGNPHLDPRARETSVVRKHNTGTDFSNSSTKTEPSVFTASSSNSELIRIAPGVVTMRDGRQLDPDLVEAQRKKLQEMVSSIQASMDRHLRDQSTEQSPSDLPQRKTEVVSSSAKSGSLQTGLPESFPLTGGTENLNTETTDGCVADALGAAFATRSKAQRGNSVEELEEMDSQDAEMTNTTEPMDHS
active: [1]; compound concentration: 200uM -1.1 | [3]; compound concentration: 200uM -1.2
inactive: [1]; compound concentration: 50uM -0.592 | [2]; compound concentration: 50uM -0.668 | [2]; compound concentration: 200uM -0.836 | [3]; compound concentration: 50uM -0.427 | [4]; compound concentration: 50uM -0.287 | [4]; compound concentration: 200uM -0.962 | [5]; compound concentration: 50uM -0.145 | [5]; compound concentration: 200uM -0.737

UniProt Q70EL2
Chain of UniProt Q70EL2 (Q70EL2 whole entry): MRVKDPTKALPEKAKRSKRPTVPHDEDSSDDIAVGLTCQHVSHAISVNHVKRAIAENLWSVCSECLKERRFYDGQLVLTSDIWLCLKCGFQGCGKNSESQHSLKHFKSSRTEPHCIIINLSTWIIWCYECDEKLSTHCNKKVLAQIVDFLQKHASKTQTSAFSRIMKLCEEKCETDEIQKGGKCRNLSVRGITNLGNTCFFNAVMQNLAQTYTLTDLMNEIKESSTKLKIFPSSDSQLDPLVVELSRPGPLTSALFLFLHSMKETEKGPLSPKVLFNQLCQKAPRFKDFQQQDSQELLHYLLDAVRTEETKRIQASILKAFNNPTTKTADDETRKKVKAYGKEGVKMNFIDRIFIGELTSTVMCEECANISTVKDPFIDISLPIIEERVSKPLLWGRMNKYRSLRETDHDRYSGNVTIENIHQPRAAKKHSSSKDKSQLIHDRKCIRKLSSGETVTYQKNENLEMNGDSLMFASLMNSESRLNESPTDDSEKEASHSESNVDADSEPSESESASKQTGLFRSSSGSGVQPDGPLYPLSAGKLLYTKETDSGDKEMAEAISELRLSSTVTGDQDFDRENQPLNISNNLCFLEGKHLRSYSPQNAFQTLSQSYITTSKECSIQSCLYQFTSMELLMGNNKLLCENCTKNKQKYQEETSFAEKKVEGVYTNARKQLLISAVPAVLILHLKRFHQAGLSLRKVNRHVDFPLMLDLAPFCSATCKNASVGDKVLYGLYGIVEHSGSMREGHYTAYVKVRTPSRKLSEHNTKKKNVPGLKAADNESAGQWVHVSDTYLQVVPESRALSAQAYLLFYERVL
inactive: [1]; compound concentration: 50uM 0.0142 | [1]; compound concentration: 200uM -0.673 | [2]; compound concentration: 50uM -0.00989 | [2]; compound concentration: 200uM -0.0714 | [3]; compound concentration: 50uM 0.0879 | [3]; compound concentration: 200uM 0.0524 | [4]; compound concentration: 50uM 0.0625 | [4]; compound concentration: 200uM -0.323 | [5]; compound concentration: 50uM -0.414 | [5]; compound concentration: 200uM -0.995

UniProt Q9P2H5
Chain of UniProt Q9P2H5 (Q9P2H5 whole entry): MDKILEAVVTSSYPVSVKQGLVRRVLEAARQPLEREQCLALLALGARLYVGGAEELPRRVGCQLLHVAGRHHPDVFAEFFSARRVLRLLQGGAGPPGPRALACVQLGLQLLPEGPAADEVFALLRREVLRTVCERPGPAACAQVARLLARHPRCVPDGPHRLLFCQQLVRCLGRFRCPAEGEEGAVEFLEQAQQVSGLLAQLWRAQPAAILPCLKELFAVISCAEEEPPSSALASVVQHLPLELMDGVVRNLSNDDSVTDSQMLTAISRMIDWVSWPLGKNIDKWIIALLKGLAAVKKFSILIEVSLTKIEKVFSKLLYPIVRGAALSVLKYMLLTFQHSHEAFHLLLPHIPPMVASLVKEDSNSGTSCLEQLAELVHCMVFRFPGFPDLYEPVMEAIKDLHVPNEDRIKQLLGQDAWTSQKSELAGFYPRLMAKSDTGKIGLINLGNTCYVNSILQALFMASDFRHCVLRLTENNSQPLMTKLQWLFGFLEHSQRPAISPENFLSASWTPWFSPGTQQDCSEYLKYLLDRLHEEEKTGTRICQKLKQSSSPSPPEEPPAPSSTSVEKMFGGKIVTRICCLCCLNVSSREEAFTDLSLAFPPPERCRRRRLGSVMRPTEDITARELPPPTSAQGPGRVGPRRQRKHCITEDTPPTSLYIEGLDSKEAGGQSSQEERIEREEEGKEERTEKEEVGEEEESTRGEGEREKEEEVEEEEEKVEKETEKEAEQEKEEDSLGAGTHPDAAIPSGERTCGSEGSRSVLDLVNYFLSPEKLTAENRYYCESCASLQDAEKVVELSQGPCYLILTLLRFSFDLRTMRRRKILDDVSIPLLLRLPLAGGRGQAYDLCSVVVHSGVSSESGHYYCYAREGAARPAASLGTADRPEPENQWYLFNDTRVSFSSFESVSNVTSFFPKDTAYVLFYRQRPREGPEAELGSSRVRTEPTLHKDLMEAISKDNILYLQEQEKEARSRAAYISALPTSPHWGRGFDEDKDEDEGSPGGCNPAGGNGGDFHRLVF
active: [5]; compound concentration: 200uM -1.08
inactive: [1]; compound concentration: 50uM -0.0608 | [1]; compound concentration: 200uM 0.0712 | [2]; compound concentration: 50uM -0.42 | [2]; compound concentration: 200uM -0.205 | [3]; compound concentration: 50uM 0.0602 | [3]; compound concentration: 200uM -0.0405 | [4]; compound concentration: 50uM -0.178 | [4]; compound concentration: 200uM -0.0371 | [5]; compound concentration: 50uM -0.262

USP22 (UniProt Q9UPT9)
inactive: [1]; compound concentration: 50uM -0.085 | [1]; compound concentration: 200uM -0.0777 | [2]; compound concentration: 50uM -0.0691 | [2]; compound concentration: 200uM -0.277 | [3]; compound concentration: 50uM 0.136 | [3]; compound concentration: 200uM -0.123 | [4]; compound concentration: 50uM 0.101 | [4]; compound concentration: 200uM -0.302 | [5]; compound concentration: 50uM -0.16 | [5]; compound concentration: 200uM -0.168
